Columns and labels:
Experiment in all cases: PBM binding z-score (relative to random genomic background probes); higher = stronger binding; sequences stand for … in GC…GCGATTGACAGCGTAGAATGAAGG
[1] = tested on: RARb homodimer (NR concentration 270 nM)
Summary of the method: (§1)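 Regression normalization was applied to scanned fluorescence from custom Agilent 4×180K protein-binding microarrays. Before scanning, arrays were incubated 1 h with ligand-free nuclear receptor dimers, and binding was detected with antibodies against each partner (one per run). Binding z-scores use the random background probes as reference.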

[2] = tested on: RARg:RXRa (NR concentration 270 nM, RXRa partner concentration 90 nM)
Summary of the method: as §1

[3] = tested on: RARg homodimer (NR concentration 270 nM)
Summary of the method: as §1

[4] = tested on: RXRa DBDmut IVT, anti-RXR (DBD mutation: RXRa K156A/R161A, NR concentration 90 nM)
Summary of the method: as §1

[5] = tested on: RXRa homodimer (NR concentration 180 nM)
Summary of the method: as §1

[6] = tested on: THRa:RXRa (NR concentration 90 nM, RXRa partner concentration 90 nM)
Summary of the method: as §1

[7] = tested on: THRa homodimer (NR concentration 90 nM)
Summary of the method: as §1

[8] = tested on: VDR homodimer (NR concentration 270 nM)
Summary of the method: as §1

Sequence	PBM binding z-score [1]	PBM binding z-score [2]	PBM binding z-score [3]	PBM binding z-score [4]	PBM binding z-score [5]	PBM binding z-score [6]	PBM binding z-score [7]	PBM binding z-score [8]
GCTTGTAAATCAAGGTTAAGAAAGACTAAGCTAA	0.189	0.539	0.0583	0.137	0.942	1.5	-0.456	-0.374
GCTGCTAGGTCAGGTTGGTCAGCCAACGGGTACG	2.66	2.78	3.65	0.121	0.819	1.61	0.269	0.768
TCATATAGGTAAACAGGCGAAAGTCCGTAAGTTA	0.187	0.299	-0.00353	1.36	0.859	0.323	-0.0757	0.216
ATATGTAGGTTACATCCGCGTCATTCAGGCTATG	0.571	0.929	1.09	0.366	0.901	0.526	0.124	0.163
ATCTCCAGGTAAAGTTCAGTGAAAGATCGATAGA	2.77	2.26	2.51	1.38	1.52	1.73	0.709	1.92
AGTCAAAGTACAGGACGAGGTAACGTAAAGCACG	0.274	0.526	0.919	-0.155	0.598	1.39	0.878	-0.0315
AGTCAAAGTTCACTAGGTATCGTAAGATTCAGCT	3.71	4.66	5.74	4.28	3.72	1.51	-0.258	4.12
TGAAGGAGGTTATAAGATCAGGGAACGTTGCAAA	0.457	1.11	0.942	-0.654	1.56	0.689	0.0287	0.219
GCTGCTAGGTCAACTGATGGGCAGCTAAAGCTCG	3	4.73	5.5	1.45	2.89	2.68	0.684	-0.378
ACTCGGAGGACACAGGTCAGAGCTACGCCAGTGA	2.78	2.68	3.12	0.823	2.09	2.57	0.77	0.0264
TCATATAGGTAAAGGTGAAAGACGAACGATATGA	0.974	1.51	1.34	0.604	1.85	1.04	-0.601	-0.0355
AGTCAAAGTTCAGGGCGAGGTAACGTAAAGCACG	3.56	5.13	4.99	2.95	3.15	3.64	1.28	2.15
CAAACTAGGTCACCGGAAGATCAAAGTCCGCATG	3.35	4.78	5.35	1.93	3.67	3.63	1.81	0.906
ACAGACAGGTGACTGAAGGTAACTCAGCTGGACG	0.000361	0.5	0.509	-0.793	0.654	1.94	-0.751	-0.657
GCTAGCAGGCCATTTGGGTCAGTCAATGACGGGC	1.42	0.49	1.01	-0.27	0.218	0.812	-0.371	-0.151
ATCTCTCGGTAAAGATAGTTCAGTGAATGCAAAT	1.07	0.757	0.753	-0.259	0.154	0.376	0.031	0.334
GGAACGAGGGCATTCGAGTTGATAGCTTGGCGAT	0.679	1.02	1.33	3.13	0.592	3.17	-0.698	3.03
TAGCCTAGGTCATTCAGGGCCCAGTATAGAAAGC	2.54	3.96	4.34	1.96	3.13	3.47	0.59	1.54
CCTACTGGGCCACGAAAGTTCATTGATTCAGTGA	3.23	2.04	2.29	1.34	1.46	1.74	-0.104	4.01
TCCAGTTGGTCACGGAGGTCACACACGACGGGTA	4.6	4.87	4.79	1.11	4.8	3.84	2.09	2.65
GCGACTGGGGCAAAGCAGGTTACCATTAGGTTGG	0.874	0.369	0.722	-0.196	0.428	2.77	-0.429	-0.578
TAGCCTAGGTCATTCAAGGGCCAGTATAGAAAGC	3.38	5.84	4.64	1.71	3.14	4.3	0.514	1.25
TCATATAGGTACAAGGTGAAAGTCGGTGTGGTAA	1.38	0.762	0.453	2.04	1.33	1.91	1.51	0.703
CATTACGGGTCACTGACAGGTTATAGCATTTGGA	3.58	5.97	4.78	2.24	5.7	3.2	0.716	1.4
GGAACGAGGGCATAGTTGATAGCATCTGTCGACG	0.536	0.949	1.22	2.25	1.02	0.72	-0.185	1.18
ATCTCTAGGTAAAAGTTCTGTGAATCCCGAGGAT	-0.265	0.293	0.308	-0.0693	0.153	0.234	0.364	0.467
ACTCGGACGACAAAGGTCAGAGCTACGCCAGTGA	4.21	4.65	4.6	-0.0196	4.83	2.75	-0.0567	0.688
ATTTGTAGGTTAAGGGTCATTCAGGTTGGTTCGC	3.97	5.34	4.15	2.49	6.91	3.76	2.55	5.33

— the supplement of paper PMC6555819
